Reference: the supplement of paper PMC8371130
Counter-ions that a name gives are not always drawn.

Tested on: HL-1
Test: relative cell viability (CellTiter-Glo) vs DMSO control (% of DMSO control); higher = more viable cells
Summary of the method: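 HL-1 mouse atrial cardiomyocytes were plated in 384-well plates at 1000 cells per well together with compounds at 40, 200, 1000 or 5000 nM in 0.01% DMSO. One day later, cells went to a hypoxic workstation (1% O2) for 48 h, then were reoxygenated for 24 h in a normal incubator, or stayed in normoxia for the same time. Cell viability was read by CellTiter-Glo luminescence and normalised to vehicle-treated control cells.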

[1] = oxygen condition: hypoxia 48 h (1% O2) + reoxygenation 24 h, 40 nM
[2] = oxygen condition: hypoxia 48 h (1% O2) + reoxygenation 24 h, 200 nM
[3] = oxygen condition: hypoxia 48 h (1% O2) + reoxygenation 24 h, 1000 nM
[4] = oxygen condition: hypoxia 48 h (1% O2) + reoxygenation 24 h, 5000 nM
[5] = oxygen condition: normoxia 72 h, 40 nM
[6] = oxygen condition: normoxia 72 h, 200 nM
[7] = oxygen condition: normoxia 72 h, 1000 nM
[8] = oxygen condition: normoxia 72 h, 5000 nM

| SMILES | relative cell viability [1] | relative cell viability [2] | relative cell viability [3] | relative cell viability [4] | relative cell viability [5] | relative cell viability [6] | relative cell viability [7] | relative cell viability [8] |
| --- | --- | --- | --- | --- | --- | --- | --- | --- |
| O=C1NC(=O)C(c2ccccc2)(c2ccccc2)N1 [Phenytoin] | 98.3 | 97.9 | 98.1 | 103 | 95.4 | 61.2 | 93.3 | 99.4 |
| CN1CCN(C2=Nc3cc(Cl)ccc3Nc3ccccc32)CC1 [Clozapine] | 105 | 104 | 105 | 99.9 | 96 | 108 | 113 | 102 |
| O=c1oc2c(O)c(O)cc3c(=O)oc4c(O)c(O)cc1c4c23 [Ellagic acid] | 113 | 104 | 114 | 124 | 101 | 113 | 118 | 119 |
| N[C@@H](Cc1cc(I)c(Oc2ccc(O)c(I)c2)c(I)c1)C(=O)O [Liothyronine Sodium] | 105 | 108 | 111 | 109 | 103 | 102 | 108 | 107 |
| Oc1ccc(OCc2ccccc2)cc1 [Monobenzone] | 99.6 | 114 | 110 | 103 | 107 | 104 | 108 | 99.8 |
| CCN(CC)CC#CCOC(=O)C(O)(c1ccccc1)C1CCCCC1 (stereo unspecified) [Oxybutynin chloride] | 94.2 | 99.1 | 98.7 | 98.8 | 104 | 96.3 | 91.2 | 107 |
| CC(C)c1nc(CN(C)C(=O)N[C@@H](CCN2CCOCC2)C(=O)N[C@H](CC[C@H](Cc2ccccc2)NC(=O)OCc2cncs2)Cc2ccccc2)cs1 [Cobicistat] | 109 | 109 | 108 | 120 | 111 | 107 | 108 | 113 |
| C=C[C@H]1CN2CC[C@H]1C[C@H]2[C@H](O)c1ccnc2ccc(OC)cc12 [Quinine hydrochloride dihydrate] | 103 | 104 | 102 | 104 | 102 | 101 | 103 | 111 |
| COC(=O)C1=C(C)NC(C)=C(C(=O)OCCN2CCN(C(c3ccccc3)c3ccccc3)CC2)C1c1cccc([N+](=O)[O-])c1 (stereo unspecified) [Manidipine] | 103 | 103 | 99.6 | 105 | 102 | 99.2 | 103 | 103 |
| CCC[C@@H]1C[C@@H](C(=O)N[C@@H]([C@H]2O[C@H](SC)[C@H](O)[C@@H](O)[C@H]2O)[C@@H](C)O)N(C)C1 [Lincomycin hydrochloride] | 93.1 | 103 | 103 | 103 | 99 | 98.3 | 100 | 97 |
| CNNCc1ccc(C(=O)NC(C)C)cc1 [Procarbazine HCl] | 109 | 101 | 96.6 | 108 | 97.6 | 101 | 97.9 | 113 |
| N=C(N)NC(=N)NCCc1ccccc1 [Phenformin hydrochloride] | 101 | 95.3 | 99.6 | 74.1 | 101 | 103 | 104 | 71.8 |
| Cc1cnc(C(=O)O)c[n+]1[O-] [Acipimox] | 105 | 104 | 109 | 116 | 101 | 104 | 107 | 108 |
| CCC(C)n1ncn(-c2ccc(N3CCN(c4ccc(OCC5COC(Cn6cncn6)(c6ccc(Cl)cc6Cl)O5)cc4)CC3)cc2)c1=O (stereo unspecified) [Itraconazole] | 99.1 | 101 | 100 | 108 | 103 | 106 | 101 | 107 |
| CC(=O)Nc1ccccc1 [Acetanilide] | 96.5 | 98.9 | 100 | 111 | 101 | 94.9 | 98 | 105 |
| NCCS [Cysteamine HCl] | 101 | 108 | 109 | 106 | 102 | 102 | 106 | 111 |
| COc1cc2c(cc1OC)C(=O)C(CC1CCN(Cc3ccccc3)CC1)C2 (stereo unspecified) [Donepezil HCl] | 106 | 106 | 110 | 106 | 95.9 | 102 | 103 | 107 |
| CCOc1ccc2ccccc2c1C(=O)N[C@@H]1C(=O)N2[C@@H]1SC(C)(C)[C@@H]2C(=O)O [nafcillin sodium monohydrate] | 92.6 | 104 | 105 | 109 | 99.1 | 101 | 103 | 107 |
| Cc1cccc(C)c1OCC(C)N (stereo unspecified) [Mexiletine HCl] | 108 | 105 | 104 | 121 | 103 | 105 | 107 | 123 |
| COC(=O)[C@H](c1ccccc1Cl)N1CCc2sccc2C1 [Clopidogrel] | 105 | 103 | 106 | 111 | 108 | 111 | 105 | 119 |
| CC[C@H]1OC(=O)[C@H](C)[C@@H](O[C@H]2C[C@@](C)(OC)[C@@H](O)[C@H](C)O2)[C@H](C)[C@@H](O[C@@H]2O[C@H](C)C[C@H](N(C)C)[C@H]2O)[C@](C)(OC)C[C@@H](C)C(=O)[C@H](C)[C@@H](O)[C@]1(C)O [Clarithromycin] | 101 | 101 | 105 | 105 | 100 | 100 | 107 | 108 |
| COCCOC(=O)C1=C(C)NC(C)=C(C(=O)OC/C=C/c2ccccc2)C1c1cccc([N+](=O)[O-])c1 (stereo unspecified) [Cilnidipine] | 101 | 105 | 110 | 109 | 107 | 109 | 103 | 110 |
